Several values for one entry are separate records, joined by “and”; a condition that tells them apart may be missing. Equal values may be shown once. Results filed as inconclusive are left out. Activity calls are given as the source filed them. Calls follow the shape of the dose curve; as a rule, active = well fitted cell-killing curve with a large enough effect; inconclusive = small, poorly fitted or top-dose-only effect, or effect the other way; inactive = no such curve, though single readings can be large or run the other way.
Assay: Viability qHTS for spleen associated tyrosine kinase inhibitor (SYKi) drug resistant MV4-11 cells (AID 1963824)
Conditions: SYKi-resistant MV4-11 viability, CellTiter-Glo, 72 h; series mostly up to 45 µM
How it was run: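 SYK inhibitor-resistant MV4-11 AML cells, 500 per well, added to predispensed compounds and incubated 72 hr at 37 C, 5% CO2. Viability measured by CellTiter-Glo luminescence after 10 min at room temperature.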
Also: nearly all actives have a fitted effect of over 35% in size.
Potency is read from the fitted curve at half-maximal effect.

Row | SMILES | Potency
1 | COc1cc(Oc2ccnc3cc(OC)c(OC)cc23)ccc1NC(=O)NC(C)c1nccs1 (centres undefined) | 14.8 µM (active)
2 | NS(=O)(=O)c1cc2c(cc1Cl)NC(C1CC3C=CC1C3)NS2(=O)=O (centres undefined) | inactive
3 | CN(C[C@@H]1COCCO1)S(=O)(=O)Nc1ccc2ccc3ncc(-c4cnn(C)c4)cc3c(=O)c2c1 | 0.461 µM (active)
4 | COc1ccc(Cl)c(Nc2ncnc3cc(OCC4CCN(C)CC4)c(OC)cc23)c1 | 5.17 µM (active)
5 | Oc1ccc(C2CCN(c3ccnc4ccccc34)CC2)cc1O | 1.86 µM (active)
6 | CCCCCOc1ccccc1/C(=C\SC)n1ccnc1 | 18.8 µM (active)
7 | O=C(c1ccc(/C=C/c2n[nH]c3ccccc23)cc1)N1CCNCC1 | 0.206 µM (active)
8 | CCOC(=O)c1ccnc(CNCC(=O)N(CC)CCN(C)C)c1 | inactive
9 | CC(C)C(=O)OCC(=O)[C@@]12O[C@H](C3CCCCC3)O[C@@H]1C[C@H]1[C@@H]3CCC4=CC(=O)C=C[C@]4(C)[C@H]3[C@@H](O)C[C@@]12C | 2.95 µM (active)
10 | C=C1CCC2[C@](C)(CO)C(O)CC[C@]2(C)C1C/C=C1/C(=O)OCC1O (some centres undefined) | 2.63 µM (active)
11 | O=C(O)/C(S)=C/c1ccc(I)cc1 | inactive
12 | CNS(=O)(=O)c1ccc2c(c1)/C(=C/c1[nH]c3c(c1CCCN1CCN(C)CC1)CCCC3)C(=O)N2 | 0.332 µM (active)
13 | CCN1CCCC(OC(=O)C(c2ccccc2)c2ccccc2)C1 (centres undefined) | inactive
14 | O=C1NCCN1CCN1CCC(c2cn(-c3ccc(F)cc3)c3ccc(Cl)cc23)CC1 | 1.19 µM (active)
15 | C[C@@H](OC[C@@]1(c2ccccc2)CC[C@]2(CCC(=O)N2)CN1)c1cc(C(F)(F)F)cc(C(F)(F)F)c1 | 7.42 µM (active)
16 | Cn1c(=O)c(F)c(Nc2ccc(I)cc2F)c2c(=O)n(C[C@@H](O)CO)cnc21 | 0.0235 µM (active)
17 | O=C(/C=C/c1cccnc1)NCCCCC1CCN(C(=O)c2ccccc2)CC1 | 0.0053 µM (active)
18 | Cc1ccc(S(=O)(=O)NC(=O)NN2CCCCCC2)cc1 | inactive
19 | CCc1nc(C(N)=O)c(Nc2ccc(N3CCC(N4CCN(C)CC4)CC3)c(OC)c2)nc1NC1CCOCC1 | 11.4 nM (active) and 26.3 nM (active)
20 | CC(C(O)c1ccccc1)N(C)CCOC(c1ccccc1)c1ccccc1 (centres undefined) | 8.2 µM (active)

Row | SMILES | Potency
21 | Oc1cccc(-c2c3nc(c(-c4cccc(O)c4)c4ccc([nH]4)c(-c4cccc(O)c4)c4nc(c(-c5cccc(O)c5)c5ccc2[nH]5)CC4)C=C3)c1 | 18.8 µM (active)
22 | CC(C)(C(=O)O)c1ccc(C(O)CCCN2CCC(C(O)(c3ccccc3)c3ccccc3)CC2)cc1 (centres undefined) | inactive
23 | CN(C)CCN1C(=O)c2cccc3cc(NC(N)=O)cc(c23)C1=O | 4.17 µM (active)
24 | Clc1cc(Cl)cc(CNc2ncncc2-c2ccc3c(c2)OCO3)c1 | 9.34 µM (active)
25 | Cc1cc(OCCOCC[N+](C)(C)Cc2ccccc2)ccc1C(C)(C)CC(C)(C)C | 2.66 µM (active)
26 | O=C(/C=C/c1cccc(S(=O)(=O)Nc2ccccc2)c1)NO | 282 nM (active) and 332 nM (active)
27 | CSc1ccc(C(=O)/C=C/c2cc(C)c(OC(C)(C)C(=O)O)c(C)c2)cc1 | 4.28 µM (active)
28 | CN1C(C)(C)CCCC1(C)C | inactive
29 | CC(C)n1nc(-c2ccc3oc(N)nc3c2)c2c(N)ncnc21 | 73.1 nM (active) and 46.8 nM (active)
30 | O=C(O)C[C@H](O)C[C@H](O)/C=C/c1c(C2CC2)nc2ccccc2c1-c1ccc(F)cc1 | 164 nM (active) and 235 nM (active)
31 | C=CC(=O)Nc1cccc(Nc2nc(Nc3ccc(NC4CN(CCF)C4)cc3OC)ncc2C(F)(F)F)c1 | 1.3 µM (active) and 1.48 µM (active)
32 | NNc1nnc(NN)c2ccccc12 | inactive
33 | Nc1nc(F)nc2c1ncn2C1OC(COP(=O)(O)O)C(O)C1O (centres undefined) | 14.8 µM (active)
34 | O=C(O)c1ccccc1NCCc1ccccc1 | inactive
35 | Cc1ccc2nc(NC(=O)CSc3nc4c(c(=O)n3-c3ccccc3)SCC4)sc2c1 | inactive
36 | C[C@@H](Nc1ncnc2[nH]c(-c3ccc(O)cc3)cc12)c1ccccc1 | 5.17 µM (active) and 10.5 µM (active)
37 | Cc1cccc(C)c1NC(=O)CN1CCN(CCCC(c2ccc(F)cc2)c2ccc(F)cc2)CC1 | 8.41 µM (active)
38 | Oc1cc(O)c2c(c1)O[C@H](c1ccc(O)c(O)c1)[C@H](O)C2 | inactive
39 | CC(COc1ccccc1)NC(C)C(O)c1ccc(O)cc1 (centres undefined) | inactive
40 | NC1(C(=O)N[C@@H](CCO)c2ccc(Cl)cc2)CCN(c2ncnc3[nH]ccc23)CC1 | 0.651 µM (active)

Assay: Quantitative highthroughput screen to assess conditional lethalithy of SEM cells grown in RPMI1640 with unreated serum (RPMI+s) (AID 1963883)
Conditions: SEM B-ALL cells, CellTiter-Glo viability, 48 h; series mostly up to 45.8 µM
How it was run: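 Each medium arm—HPLM with 10% dialyzed FBS, or RPMI1640 with 5 mM glucose and 10% untreated or dialyzed FBS—was screened against an 11-point, 3-fold compound titration for 48 h at 37 °C, with CellTiter-Glo luminescence as endpoint.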

Row | SMILES | Potency
41 | COc1cc(Oc2ccnc3cc(OC)c(OC)cc23)ccc1NC(=O)NC(C)c1nccs1 (centres undefined) | 33.2 µM (active)
42 | CN(C[C@@H]1COCCO1)S(=O)(=O)Nc1ccc2ccc3ncc(-c4cnn(C)c4)cc3c(=O)c2c1 | 0.418 µM (active)
43 | Oc1ccc(C2CCN(c3ccnc4ccccc34)CC2)cc1O | 11.8 µM (active)
44 | Cn1c(=O)c(F)c(Nc2ccc(I)cc2F)c2c(=O)n(C[C@@H](O)CO)cnc21 | 6.62 µM (active)
45 | CCc1nc(C(N)=O)c(Nc2ccc(N3CCC(N4CCN(C)CC4)CC3)c(OC)c2)nc1NC1CCOCC1 | 0.295 µM (active)
46 | Clc1cc(Cl)cc(CNc2ncncc2-c2ccc3c(c2)OCO3)c1 | 26.4 µM (active)
47 | CC(C)n1nc(-c2ccc3oc(N)nc3c2)c2c(N)ncnc21 | 0.0469 µM (active)
48 | Cc1ccc2nc(NC(=O)CSc3nc4c(c(=O)n3-c3ccccc3)SCC4)sc2c1 | 16.6 µM (active)
49 | NC1(C(=O)N[C@@H](CCO)c2ccc(Cl)cc2)CCN(c2ncnc3[nH]ccc23)CC1 | 3.32 µM (active)

From PubChem BioAssay (NCATS)
